# Reference: PubChem BioAssay AID1851 (National Center for Advancing Translational Sciences (NCATS), 2009)
# The campaign covered roughly 16,000 compounds. About 2,600 (16%) were called active. Inconclusive results (about 20%) are left out. Calls come from the whole dose curve; as a rule, active = well fitted curve in the direction sought with a large enough effect; inconclusive = small, poorly fitted or top-dose-only effect, or effect the other way; inactive = no such curve, though single readings can be large or run the other way. Not all results are given here. Some structures have more than one record in an assay (separate samples or runs), and their calls can disagree.
# Target: Cytochrome P450 2D6 (Homo sapiens) (UniProt P10635)
# Sequence (P10635 whole entry, looked up): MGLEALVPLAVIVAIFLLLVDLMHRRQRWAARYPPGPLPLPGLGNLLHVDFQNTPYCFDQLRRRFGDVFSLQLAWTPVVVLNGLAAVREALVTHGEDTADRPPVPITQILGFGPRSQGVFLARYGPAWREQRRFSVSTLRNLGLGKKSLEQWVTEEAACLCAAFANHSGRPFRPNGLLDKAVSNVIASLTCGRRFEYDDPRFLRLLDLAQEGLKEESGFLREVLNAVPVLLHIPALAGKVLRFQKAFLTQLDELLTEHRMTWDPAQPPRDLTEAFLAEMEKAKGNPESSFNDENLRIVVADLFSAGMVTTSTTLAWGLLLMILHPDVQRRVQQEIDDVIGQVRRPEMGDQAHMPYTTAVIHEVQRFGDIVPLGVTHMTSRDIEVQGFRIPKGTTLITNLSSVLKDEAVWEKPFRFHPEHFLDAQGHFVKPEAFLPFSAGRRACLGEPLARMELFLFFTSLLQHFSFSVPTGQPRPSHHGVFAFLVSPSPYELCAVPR
# Test: Cytochrome panel assay with activity outcomes
# Conditions: recombinant CYP, pro-luciferin dealkylation, luminescence, p450-cyp2d6; series mostly up to 57.1 µM; activity, negative = inhibition: at the top concentration
# % is set by controls: 0 for no effect and ±100 for the full control effect.
SMILES,"activity, negative = inhibition",AC50
CCNc1ncc2nc(C)c(=O)n(Cc3cccs3)c2n1,-10.2% (inactive),–
O=S(=O)(O)[C@@H](c1ccccc1)[C@@H](O)c1ccccc1,4.68% [at 11.4 µM] (inactive),–
CC(=O)[C@@H](C)CCO[C@@]1(C)OCC[C@@H]1C,0.323% [at 11.4 µM] (inactive),–
C=CCCCCCCCCC(=O)Nc1c[nH]c(=O)[nH]c1=O,-7.96% (inactive),–
CN(c1ccccc1)c1nc(-n2ccnc2)nc(-n2ccnc2)n1,–,11.2 µM (active)
CCCCN(C(=S)Nc1ccccc1)C1CCS(=O)(=O)C1 (stereo not drawn),-11.8% (inactive),–
COc1ccccc1-n1c(SCC(=O)N2CCCC2)nc2cccnc21,5.52% (inactive),–
C[N+](C)(C)c1ccc([C@H](N)C(=O)O)cc1,6.78% [at 11.4 µM] (inactive),–
CCN1CCCC1CNC(=O)CSCc1nc(-c2ccccc2C)oc1C (stereo not drawn),–,8.91 µM (active)
COC(=O)c1c(-c2ccc3ccccc3c2)csc1NC(=O)Cc1ccc(OC)c(OC)c1,9.92% (inactive),–
Cc1ccc(C(C(=O)NCc2ccco2)N(C(=O)CNC(=O)c2cccs2)c2ccc(C)cc2)cc1 (stereo not drawn),6.82% (inactive),–
O=C(c1cccc(F)c1)N1CCC2(CC1)CN(c1ccncc1)C2,-4.06% (inactive),–
CCn1c(O)c(/C=C2\C=Nc3ccccc32)sc1=Nc1ccc(C)cc1,-22% (inactive),–
COc1cc(CNCCN2CCOCC2)ccc1OCc1ccccc1Cl,–,11.2 µM (active)
N/N=C1/CC(=O)NC(=O)N1,-6.83% [at 11.4 µM] (inactive),–
COc1ccc2[nH]cc(CCNc3ncncc3-c3ccccc3OC)c2c1,–,1.26 µM (active)
COC(=O)C(Cc1ccc(OC(=O)c2ccc(C(F)(F)F)cc2)cc1)N1Cc2ccccc2C1=O (stereo not drawn),-11.1% (inactive),–
C[C@]1(C2CCCC2)Cc2cc(OCC(=O)O)c(Cl)c(Cl)c2C1=O,6.24% (inactive),–
COCCCn1c(=S)[nH]c2ncccc2c1=O,-7.67% (inactive),–
CCCCOc1cc(C[C@@H]2CNC(=O)N2)ccc1OC,4.47% (inactive),–
CCCn1c(CC)nc([N+](=O)[O-])c1S(=O)(=O)c1ccccc1,-12% (inactive),–
CN(C)/C(CN1CCOCC1)=C1\N=C(c2ccccc2)OC1=O,5.8% (inactive),–

SMILES,"activity, negative = inhibition",AC50
COc1ccccc1C1=NOC(COC(=O)c2ccc3ccccc3n2)C1 (stereo not drawn),-15.5% (inactive),–
COC(=O)N1CCC2(CCCN(Cc3ccccc3)C2)CC1,–,10 µM (active)
C=C(C)COc1ccc(-c2n[nH]c(C)c2-c2ccc(OC)cc2)c(O)c1,–,inactive
C[C@@H](N=C(N)N)C(=O)O,9.93% [at 11.4 µM] (inactive),–
COc1cc(OC)c2nc(C)c3c(c2c1)N(c1ccc(O)cc1)CC3,–,3.16 µM (active)
Nc1ccc(-c2ccc(Nc3cc(S(=O)(=O)O)c(N)c4c3C(=O)c3ccccc3C4=O)cc2)c(S(=O)(=O)O)c1,6.34% [at 11.4 µM] (inactive),–
Cc1ccccc1CN1C2=NCCN2C(=O)C2=C1CCN(Cc1ccccc1)C2,-16.1% [at 11.4 µM] (inactive),–
COc1ccc(-c2cc(C(F)(F)F)nc(SCc3cccc(C(=O)O)c3)n2)cc1,22.7% (inactive),–
COc1ccc2nc(SCC(=O)NN)cc(C)c2c1,-12.7% (inactive),–
O=C(CCS(=O)(=O)c1cccs1)N1CCN(c2ccc(F)cc2)CC1,–,20 µM (active)
CCn1c(CC(=O)Nc2ccc(C)cc2)nnc1SCC(=O)NCCc1ccccc1,-19% (inactive),–
Cc1ccc(O)c(-c2cc(C(F)(F)C(F)F)nc(-c3ccccc3)n2)c1,-15.4% (inactive),–
CS(=O)(=O)N1CCC2(CCCN(C(=O)Nc3cccc(F)c3)C2)CC1,-4.34% (inactive),–
CC1CCCN(C(=O)c2sc3cc([N+](=O)[O-])ccc3c2Cl)C1 (stereo not drawn),–,10 µM (active)
O=C(/C=C/c1cccc([N+](=O)[O-])c1)NCCN1CCOCC1,-0.0015% (inactive),–
CCN(CC)S(=O)(=O)c1ccc(OC)c(NC(=O)c2cc([N+](=O)[O-])ccc2Cl)c1,7.36% (inactive),–
C[C@@]1(C(NC(=O)Cc2ccc(C(F)(F)F)cc2)c2ccc(-c3ccccc3)cc2)C[C@H]1C1CCCCC1 (stereo partly drawn),10.9% (inactive),–
CCc1cc2c(nc1CC)CCN(CC/C(C)=N/OC[C@@H](C)[C@H](OCc1ccccc1)C(C)C)C2,-10.6% [at 11.4 µM] (inactive),–
Cc1cc2nc(CCN(C(=S)NCC(C)C)C3CCCC3)[nH]c2cc1C,–,1.12 µM (active)
COCC(=O)N1CCC2(CCCN(C(=O)Nc3ccc(OC)cc3)C2)CC1,7.58% (inactive),–
COc1cc(-c2nnc(SCC3(c4ccccc4)OCCO3)o2)cc(OC)c1OC,-8.87% (inactive),–
Cc1cnc(NC(=O)CCCc2nc3ccccc3s2)s1,-11% (inactive),–

SMILES,"activity, negative = inhibition",AC50
Cc1n[nH]c(C)c1S(=O)(=O)N1CCC(C(=O)O)CC1,9.86% (inactive),–
CSC1(SC2=NCCN2)SC2(NCCN2)S1,–,3.98 µM (active)
CC1=CC(=C2C(=O)c3ccccc3C2=O)C=C(C)N1Cc1ccco1,17.1% (inactive),–
CCC(C)(C)n1nnnc1C(C(C)C)N(Cc1ccco1)Cc1cc2cc3c(cc2[nH]c1=O)OCO3 (stereo not drawn),–,14.1 µM (active)
CC(C)Nc1nc(NC(C)(C)C)nc(Oc2ccc(=O)n(-c3ccccc3)n2)n1,-18.2% (inactive),–
CC1(C)O[C@H]2C[C@@H]3[C@H]4CCC5=CC(=O)CC[C@@]5(C)[C@]4(F)[C@@H](O)C[C@@]3(C)[C@@]2(C(=O)CCl)O1,-10.6% [at 25.6 µM] (inactive),–
COC(=O)N1CCC2(CCCN(C(=O)Nc3cccc(F)c3)C2)CC1,8.79% (inactive),–
COc1ccc(CNc2ncncc2-c2ccccc2C)c(OC)c1,–,12.6 µM (active)
COc1ccc2[nH]cc(CCNc3ccnc(-c4ccccc4C)n3)c2c1,–,2.51 µM (active)
O=C(OCc1nc2ccccc2s1)c1ccc(Br)s1,-15.7% (inactive),–
CC12CC[C@@H]3c4ccc(OP(=O)(O)O)cc4CCC3C1CCC2=O (stereo partly drawn),0.651% [at 11.4 µM] (inactive),–
CCn1c(/C=C2/C(=O)N(C)c3ccccc32)nc2ccccc2c1=O,25% (inactive),–
O=C(CSCc1ccccc1Cl)NN1C(=O)c2ccccc2C1=O,-17.7% (inactive),–
c1ccc2c(c1)c1ccccc1n2Cn1c2ccccc2c2ccccc21,-12.9% [at 11.4 µM] (inactive),–
COc1ccc(N(C)C(=O)c2ccc3nc(-c4ccccc4)c(-c4ccccc4)nc3c2)cc1,-20% (inactive),–
C/C(CC/C(C)=N/O)=N/O,8.85% [at 11.4 µM] (inactive),–
c1ccc(-c2nccc(-c3ccc(-n4cnc5ccccc54)cc3)n2)nc1,-20.9% (inactive),–
Cc1cccc(CNc2ncncc2-c2ccc3c(c2)OCO3)c1,–,6.31 µM (active)
CC(=O)Nc1ccc(S(=O)(=O)N2CCC(N(C)CCC(C)C)CC2)cc1,–,8.91 µM (active)
COc1ccc(-n2c(=O)c(-c3cccc(F)c3)nc3cncnc32)cc1,-6.96% (inactive),–
Cc1ccc(SC(C)C(=O)NCc2cccnc2)cc1 (stereo not drawn),-6.56% (inactive),–
CN(C)c1ccc(O)c2c1C[C@H]1C[C@H]3[C@@H](N(C)C)C(=O)C(C(N)=O)=C(O)[C@]3(O)C(=O)C1=C2O,0.499% [at 25.6 µM] (inactive),–

SMILES,"activity, negative = inhibition",AC50
O=C(CN1C(=O)c2ccccc2C1=O)NC1(C(=O)O)CCCC1,2.83% [at 11.4 µM] (inactive),–
Cc1cccc2c1Oc1ccccc1[C@@H]2NC(=O)c1ccc([N+](=O)[O-])cc1,13.1% [at 11.4 µM] (inactive),–
CCCc1cc(=O)oc2cc(OCC(=O)N3CCc4ccccc43)ccc12,4.28% (inactive),–
C=CCSc1nc(C)cc(/C=C\c2ccccc2)c1C#N,–,2.82 µM (active)
COC(=O)CN(c1ccccn1)S(=O)(=O)c1ccccc1,9.48% (inactive),–
CC(C)(C)N1C(=O)[C@H]2[C@H]3[C@H](O)[C@H](O)C/C(=N/NC(=O)OCc4ccccc4)[C@H]3CC[C@@H]2C1=O,6.89% [at 11.4 µM] (inactive),–
CC1CCCC(C)N1CCNC(=O)Cn1nc(-c2ccccc2)ccc1=O (stereo not drawn),–,22.4 µM (active)
COc1cc2c(cc1OC)CN(CC(=O)Nc1ccc3c(c1)OCO3)CC2,–,8.91 µM (active)
Cc1ccccc1NC(=O)c1cnc(Nc2nc3ccccc3s2)nc1C,4.51% (inactive),–
CN(Cc1n[nH]c(=S)n1C)S(=O)(=O)c1ccccc1,-5.55% (inactive),–
COC(=O)c1ccc(Oc2cc(C)nc(-n3nc(C)cc3C)n2)cc1,-10.5% (inactive),–
COc1ccc(CCNc2nc(-c3cccnc3)cs2)cc1OC,–,7.08 µM (active)
Cc1cc(C(=O)CSC(=S)SC(C)(C)C)ccc1Cl,-0.319% [at 11.4 µM] (inactive),–
CC(C)CC(c1nnnn1C(C)C)N1CCN(c2ccccc2)CC1 (stereo not drawn),2.41% (inactive),–
O=C(N/N=C/c1ccc(Br)s1)c1ccccc1[N+](=O)[O-],-16.7% (inactive),–
CCOC(=O)c1cc(CC)sc1NC(=O)c1cc(OCC)c(OCC)c(OCC)c1,-1.3% (inactive),–
COc1ccc2nc(C)cc(SCC(=O)Nc3c(C)cc(C)cc3C)c2c1,4.42% (inactive),–
CCOC(=O)C(C)CC(C)C(=O)N1CCOCCN(C(=O)C(C)CC(C)C(=O)OCC)CCOCC1 (stereo not drawn),-0.969% (inactive),–
COc1ccc(C(C(=O)NC2CCCCC2)N(C(=O)CCCC(=O)Nc2ccccn2)c2ccc3c(c2)OCCO3)cc1 (stereo not drawn),-29.2% (inactive),–
CCNc1ncc2ncc(=O)n(C[C@H]3CCCO3)c2n1,-8.66% (inactive),–
N[C@@H](C(=O)O)c1ccc(C(=O)O)c(C(=O)O)c1,–,7.94 µM (active) and inactive
CCCCNC(=O)CCC(=O)Nc1ccc2nc(N3CCOCC3)cc(C)c2c1,0.308% (inactive),–
